# Results: PubChem BioAssay (NCATS)
# Values joined by “and” are separate entries in the source; they are usually repeats but may differ in a detail not shown here. Identical values can stand only once. Inconclusive results are not listed. Active and inactive are the calls of the source. Calls follow the shape of the dose curve; as a rule, active = well fitted inhibition curve with a large enough effect; inconclusive = small, poorly fitted or top-dose-only effect; inactive = flat fitted curve, though single readings scatter.
# Tested on: KB-3-1
# Assay: Cytotoxic Profiling of Annotated Libraries Using Quantitative High-Throughput Screening (AID 1296008); also: nearly all actives have a fitted effect of over 60% in size
# Conditions: Five cell lines viability, CellTiter-Glo ATP luminescence, 48-72 h; max response: stronger effect = lower value
# How it was run: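 Cytotoxicity was measured as CellTiter-Glo ATP luminescence, read after 10 min at room temperature. Compound treatment of the cells lasted 48 or 72 hr at 37 degrees Celsius in a qHTS format.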
# % is scaled to controls: 0 for no effect and ±100 for the full control effect; potency is read from the fitted curve at half-maximal effect.
Compound,Potency,max response
[H+].[H+].[Hg+2].[O-]B([O-])[O-].[c-]1ccccc1,8.2 µM (active),
CN1CCCC(=C(c2cccs2)c2cccs2)C1,,-14.6% (inactive)
OC[C@@H](O)[C@H]1O[C@@H]2O[C@H](C(Cl)(Cl)Cl)O[C@@H]2[C@H]1O,,3.48% (inactive)
ClC1C(Cl)C(Cl)C(Cl)C(Cl)C1Cl (stereo not drawn),,2.37% (inactive)
Oc1ccc2c3c1O[C@H]1[C@@H](O)CC[C@@]4(O)[C@@H](C2)N(CC2CCC2)CC[C@]314,,4.11% (inactive)
CN1[C@@H]2CC[C@H]1CC(OC1c3ccccc3CCc3ccccc31)C2 (stereo partly drawn),,1.95% (inactive)
[2H]C([2H])([2H])[C@H](N)Cc1ccccc1,,2.04% (inactive)
CC1(C)[C@H](C=C(Cl)Cl)[C@H]1C(=O)OCc1c(F)c(F)cc(F)c1F,,-0.195% (inactive)
CCC1(CC)C(=O)NC(=O)N(C)C1=O,,-2.91% (inactive)
Cc1ccccc1-n1c(C)nc2ccccc2c1=O,,-2.74% (inactive) and -4.4% (inactive)
O=S(=O)(O)c1cc(O)ccc1O,,6.29% (inactive)
CC(=O)OC1CN2CCC1CC2 (stereo not drawn),,4.86% (inactive)
C[C@H]1CCC[C@H](O)CCCCCc2cc(O)cc(O)c2C(=O)O1,,2.03% (inactive)
CCCC(C)(COC(N)=O)COC(=O)NC1CC1 (stereo not drawn),,-23.5% (inactive)
CC(=O)O[C@H]1CC[C@@]2(C)C(=CC[C@@H]3[C@@H]2CC[C@]2(C)C(=O)CC[C@@H]32)C1,,-3.08% (inactive)
CCNCC(O)c1cccc(O)c1 (stereo not drawn),,6.6% (inactive)
Cc1ccccc1-n1c(CF)nc2ccc(N)cc2c1=O,,-0.0685% (inactive)
COC(=O)[C@@H]1[C@H]2CC[C@@H](C[C@H]1OC(=O)c1ccccc1)N2C,,0.336% (inactive)
CCC(=O)O[C@@](Cc1ccccc1)(c1ccccc1)[C@@H](C)CN(C)C,,-0.686% (inactive)

Compound,Potency,max response
C=CCN1CC[C@]23c4c5ccc(O)c4O[C@H]2[C@@H](O)C=C[C@H]3[C@H]1C5,,10.7% (inactive)
O=CC=O,,-15.6% (inactive)
O=P(O)(O)C(Cl)(Cl)P(=O)(O)O,,-7.13% (inactive)
CC(Cc1ccccc1)NC=O (stereo not drawn),,2% (inactive)
C#CC(C)(O)CC (stereo not drawn),,-2.82% (inactive)
NCC[C@H](O)C(=O)N[C@@H]1C[C@H](N)[C@@H](O[C@H]2O[C@H](CN)[C@@H](O)[C@H](O)[C@H]2N)[C@H](O[C@@H]2O[C@H](CO)[C@@H](O)[C@H]2O)[C@H]1O,,11% (inactive)
C#CCN1CC(=O)N(COC(=O)C2C(C=C(C)C)C2(C)C)C1=O (stereo not drawn),,-3.38% (inactive)
CCC1C(C)=NN=C(c2ccc(OC)c(OC)c2)c2cc(OC)c(OC)cc21 (stereo not drawn),,11.4% (inactive)
O=C(NC(=O)c1c(F)cccc1F)Nc1ccc(Cl)c(Oc2ncc(C(F)(F)F)cc2Cl)c1,,-5.7% (inactive)
Cc1cc(C)cc(C(=O)OC2C[C@H]3CC[C@@H](C2)N3C)c1 (stereo partly drawn),,-7.52% (inactive)
O=c1ccc2cc(O[C@@H]3O[C@H](CO)[C@@H](O)[C@H](O)[C@H]3O)c(O)cc2o1,,-2.51% (inactive)
[O]=[Cr](=[O])([OH])[O][Cr](=[O])(=[O])[OH],,-23.8% (inactive) and 6.69% (inactive)
OC[C@@H](O)[C@H]1O[C@@H]2O[C@@H](C(Cl)(Cl)Cl)O[C@@H]2[C@H]1O,,1.39% (inactive)
CC(C)[C@@]1(NC(=O)[C@@H]2C[C@@H]3c4cccc5[nH]cc(c45)C[C@H]3N(C)C2)O[C@@]2(O)[C@@H]3CCCN3C(=O)[C@H](Cc3ccccc3)N2C1=O,,25.3% (inactive) and -16.4% (inactive)
c1cc2c(c(NC3=NCCN3)c1)CCCC2,,-8.19% (inactive)
CC(C)(O)[C@@H]1[C@H]2OC(=O)[C@@H]1[C@]1(O)C[C@H]3O[C@]34C(=O)O[C@H]2[C@]14C,,0.436% (inactive) and -3.57% (inactive)
CC(=O)Oc1ccc2c3c1O[C@H]1[C@@H](OC(C)=O)C=C[C@H]4[C@@H](C2)N(C)CC[C@@]341,,-5% (inactive) and 2.33% (inactive)
CN(C)[C@@H]1C(=O)C(C(N)=O)=C(O)[C@@]2(O)C(=O)C3=C(O)c4c(O)ccc(Cl)c4[C@@](C)(O)[C@H]3C[C@@H]12,,2.99% (inactive)
c1ccc2sc(SNC3CCCCC3)nc2c1,,-2.06% (inactive)
